Measurements from the supplement of paper PMC8975748.
Where a name gives a salt, the structure may show the parent alone.

tested on: Saccharomyces cerevisiae BY4741 SeMeCo community; assay: z-score of subpopulation abundance vs DMSO median, subpopulation auxotrophic for HLUM; higher = larger share of this subpopulation than in DMSO controls; conditions: 10 µM; 24 h; SM minimal medium; subpopulation (auxotrophy): HLUM
How it was run: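 Four plasmids, each restoring a single auxotrophy and encoding a distinct fluorescent protein, were carried by a Saccharomyces cerevisiae BY4741 community. After overnight growth to OD600 1.0 and dilution to 0.3, 70 µl per well was grown for 24 h in minimal SM medium on 384-well plates acoustically predosed with library drugs at 10 µM final. Following paraformaldehyde fixation, automated confocal microscopy was used, with single-auxotroph fluorescent strains defining thresholds and autofluorescence correction. Subpopulation abundance was then scored as a z-score against the vehicle-well median.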

Row | Compound | z-score of subpopulation abundance
1 | CCOc1cc(N)c(Cl)cc1C(=O)NCC1CN(Cc2ccc(F)cc2)CCO1 (configuration not stated) [Mosapride] | 0.05
2 | C/C(=C\C(=O)OCCCCCCCCC(=O)O)C[C@@H]1OC[C@H](C[C@@H]2O[C@H]2[C@@H](C)[C@H](C)O)[C@@H](O)[C@H]1O [Mupirocin calcium] | -0.25
3 | Cc1cc(C)nc(NS(=O)(=O)c2ccc(N)cc2)n1 [Sulfamethazine Sodium Salt] | 0.81
4 | CCN(CC)CCNC(=O)c1cc(Cl)c(N)cc1OC [Metoclopramide] | 1.06
5 | O=C1[C@H]2CCCC[C@H]2C(=O)N1CCCCN1CCN(c2nsc3ccccc23)CC1 [Perospirone hydrochloride] | -0.08
6 | CC1=C(C(=O)OCCN(Cc2ccccc2)c2ccccc2)C(c2cccc([N+](=O)[O-])c2)C(P2(=O)OCC(C)(C)CO2)=C(C)N1 (configuration not stated) [Efonidipine] | 1.4
7 | CS(=O)(=O)c1ccc([C@@H](O)[C@@H](CF)NC(=O)C(Cl)Cl)cc1 [Florfenicol] | -0.14
8 | COC(=O)C1=C(C)NC(C)=C(C(=O)OC(C)(C)CN(C)CCC(c2ccccc2)c2ccccc2)C1c1cccc([N+](=O)[O-])c1 (configuration not stated) [Lercanidipine hydrochloride] | -0.22
9 | O=c1[nH]c2ccccc2n1CCN1CCN(c2cccc(C(F)(F)F)c2)CC1 [Flibanserin] | -0.98
10 | NC1CCN(c2nc3c(cc2F)c(=O)c(C(=O)O)cn3-c2ccc(F)cc2F)C1 (configuration not stated) [Tosufloxacin p-Toluenesulfonate Hydrate] | -0.36
11 | CC1(C)S[C@@H]2[C@H](NC(=O)[C@H](NC(=O)N3CCNC3=O)c3ccccc3)C(=O)N2[C@H]1C(=O)O [Azlocillin sodium salt] | 0.63
12 | CCN(CC)CCOC(=O)c1ccc(N)cc1Cl [Chloroprocaine HCl] | 0.58
